Assay outcomes as filed in PubChem.
Luminol counter = counter-screen for Nox1 inhibitors: inhibitors of luminol chemiluminescence; HRP/luminol/H2O2 chemiluminescence counterscreen; inhibition, % at 6.7 µM; actives 0.4% (n = 16,000); also: reference of the scale not given here
rat GALR2 agon = GALR2 (rat) receptor agonism; O08726; cell-based GALR2 agonist screen; activation, % at 10 µM; actives 0.5% (n = 16,000); AID 833; in the data active = activation above about 15%
Nox1 inhibitor = inhibitors of human NADPH oxidase 1 (Nox1); inhibition, % at 6.7 µM; actives 0.81% (n = 16,000); Q9Y5S8; HT29 cells, luminol chemiluminescence ROS
Starred values were filed as active, the others as inactive. Only some compounds are listed: those with a hit (about 1.6% of all), similar ones and a draw of the others. Rule as the data show it, unless noted: active = inhibition above about 75%; inactive = the rest.

Screening CC1CN(c2ccc(NC(=O)c3ccco3)cc2C(=O)O)CC(C)O1 (stereo not given) returned Luminol counter 0, rat GALR2 agon -4 and Nox1 inhibitor -6.
For O=C(Oc1ccccc1N1CCOCC1)c1cccnc1Oc1ccccc1 the results were Luminol counter 7, rat GALR2 agon -5 and Nox1 inhibitor 79*.
O=C(NNc1nc(-c2cccs2)ns1)c1cccc(C(F)(F)F)c1 was read as Luminol counter 57, rat GALR2 agon -8 and Nox1 inhibitor 104*.
For C=CCn1c(SCc2n[nH]c(=S)n2C)nnc1-c1ccccc1 the results were Luminol counter 82*, rat GALR2 agon -5 and Nox1 inhibitor 4.
`O=c1c(Cl)c2oc3ccccc3nc-2c2ccccc12` gave Luminol counter 7, rat GALR2 agon -12 and Nox1 inhibitor 90*.
For CC(C)(C)OC(=O)NCc1n[nH]c(=S)n1Cc1ccccc1 the results were Luminol counter -1, rat GALR2 agon -7 and Nox1 inhibitor -23.
Screening CN1c2ccccc2C(O)=C(C(=O)Nc2ccc(OC(F)(F)F)cc2)S1(=O)=O returned Luminol counter -3, rat GALR2 agon -6 and Nox1 inhibitor 14.
For CC(C)(C)c1cc(-c2nnc(C3CC3)o2)n(Cc2ccc(F)cc2)n1 the results were Luminol counter 4, rat GALR2 agon -5 and Nox1 inhibitor -42.
For CN(C)c1ccc(SC#N)cc1 the results were Luminol counter -1, rat GALR2 agon -6 and Nox1 inhibitor -4.
`O=C(Nc1ccccc1)Oc1cccc(F)c1OC(=O)Nc1ccccc1` gave Luminol counter 3, rat GALR2 agon -10 and Nox1 inhibitor -38.
Screening CCOC(=O)/C(C#N)=C/c1ccccc1Sc1ccc(Cl)cc1 returned Luminol counter -2, rat GALR2 agon -7 and Nox1 inhibitor -37.
COc1ccc(NC(=O)Nc2cc(C)cc(C)c2)cn1 was read as Luminol counter -4, rat GALR2 agon -9 and Nox1 inhibitor -19.
For Cc1ccc(Cn2nc(C(=O)O/N=C(\N)c3ccccc3)cc2C)cc1 the results were Luminol counter 0, rat GALR2 agon -9 and Nox1 inhibitor 32.
Screening CSc1cccc(NC(=O)/C=C/c2ccc(C(C)C)cc2)c1 returned Luminol counter -6, rat GALR2 agon -8 and Nox1 inhibitor -11.
Screening Cc1noc(C)c1NC(=O)NC(=O)c1c(F)cccc1Cl returned Luminol counter 0, rat GALR2 agon -5 and Nox1 inhibitor -32.
COc1cccc(-c2c3c([nH]c(=O)c2C#N)CCc2cc(OC)ccc2-3)c1 was read as Luminol counter 0, rat GALR2 agon 53* and Nox1 inhibitor 6.
